A word on the inhibition: it is the change of the read-out against control, counted positive when it falls.

The source of these data is PubChem BioAssay.

Assay [1] in a line: AGP1-GFP expression modulators, hit retest, confirmation, cell-based, flow cytometry, S. cerevisiae, cherry picks (AID 2273).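 Note: median GFP channel fluorescence over the whole cell population gate.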 Particulars: S. cerevisiae AGP1-GFP strain, 3 h, at 10 µM. (In flow cytometry, cells or beads pass a laser one at a time.)
Assay [2] has as its target Integrin beta-1 (Homo sapiens) + Integrin alpha-4 (Homo sapiens) (UniProt P13612+P05556). In words: inhibition of HUTS-21 binding to VLA-4, pilot screen, VLA-4 allosteric modulator project, U937 cells, HUTS-21 mAb, flow cytometry, validation set (AID 2674;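 active = inhibition above 50%, about 3 SD of the validation set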;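 note: antibody binding induced by the VLA-4 ligand LDV present at three times its Kd; 0% = LDV ligand with antibody and no compound and 100% = antibody without LDV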). Particulars: HUTS-21 LIBS mAb binding, at 6.7 µM, active compounds read high, binding induced by LDV ligand.
A short description of assay [3]: superoxide lowering in aged yeast cells, pilot screen, validation compound set (AID 2706;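 active = superoxide response below 65% of plate, a cut near 3 SD across the whole screen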;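 note: yeast exposed to compound for one week at 30 degrees C before staining; 100% = mean of all compound wells on the same plate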). Particulars: S. cerevisiae aging, superoxide DHE fluorescence; at 10 µM; active compounds read low.
For assay [4], the target named is Beta-adrenergic receptor kinase 1 (Homo sapiens) (UniProt P25098). In words: GRK2 binders displacing RNA aptamer, biochemical, validation, human GRK2, bead flow cytometry (AID 488806;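 active = aptamer binding inhibition above 30%, about 3 SD of noise from non-fluorescent compounds; inactive = inhibition at or below 30%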). Particulars: bead-bound GRK2, FAM-aptamer displacement, at 10 µM, active compounds read high.
Sequence of Beta-adrenergic receptor kinase 1 (Homo sapiens) (P25098 whole entry, looked up): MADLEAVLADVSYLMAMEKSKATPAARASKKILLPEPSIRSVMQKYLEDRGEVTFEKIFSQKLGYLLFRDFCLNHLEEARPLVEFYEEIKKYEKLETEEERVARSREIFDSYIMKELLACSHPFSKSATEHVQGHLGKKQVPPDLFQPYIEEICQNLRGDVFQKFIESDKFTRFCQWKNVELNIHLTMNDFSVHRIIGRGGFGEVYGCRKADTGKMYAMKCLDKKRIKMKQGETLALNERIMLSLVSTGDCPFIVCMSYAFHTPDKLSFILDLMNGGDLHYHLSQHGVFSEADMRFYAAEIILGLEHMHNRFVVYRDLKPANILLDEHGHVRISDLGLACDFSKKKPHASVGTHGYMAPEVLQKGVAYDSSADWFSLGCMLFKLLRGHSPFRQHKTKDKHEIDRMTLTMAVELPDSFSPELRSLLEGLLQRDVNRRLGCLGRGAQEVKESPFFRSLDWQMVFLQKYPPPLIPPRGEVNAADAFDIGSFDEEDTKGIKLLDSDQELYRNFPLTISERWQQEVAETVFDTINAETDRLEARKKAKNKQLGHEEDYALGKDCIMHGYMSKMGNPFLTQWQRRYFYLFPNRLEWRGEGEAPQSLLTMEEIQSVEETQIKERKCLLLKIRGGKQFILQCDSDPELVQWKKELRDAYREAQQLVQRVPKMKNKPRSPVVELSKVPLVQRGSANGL
The target of assay [5] is Beta-2 adrenergic receptor (Homo sapiens) (UniProt P07550). In words: beta2AR agonists driving receptor internalization, pilot screen, cell-based, FAP fluorogen, flow cytometry, validation set (AID 504459;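 active = percent response above 42, roughly 3 SD of non-fluorescent test compounds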;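 note: agonist-driven loss of surface beta2AR via internalization measured by FAP dye flow cytometry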). Particulars: Am2.2-beta2AR cells, FAP surface receptor flow cytometry; at 10 µM; active compounds read high.
Sequence of Beta-2 adrenergic receptor (Homo sapiens) (P07550 whole entry, looked up): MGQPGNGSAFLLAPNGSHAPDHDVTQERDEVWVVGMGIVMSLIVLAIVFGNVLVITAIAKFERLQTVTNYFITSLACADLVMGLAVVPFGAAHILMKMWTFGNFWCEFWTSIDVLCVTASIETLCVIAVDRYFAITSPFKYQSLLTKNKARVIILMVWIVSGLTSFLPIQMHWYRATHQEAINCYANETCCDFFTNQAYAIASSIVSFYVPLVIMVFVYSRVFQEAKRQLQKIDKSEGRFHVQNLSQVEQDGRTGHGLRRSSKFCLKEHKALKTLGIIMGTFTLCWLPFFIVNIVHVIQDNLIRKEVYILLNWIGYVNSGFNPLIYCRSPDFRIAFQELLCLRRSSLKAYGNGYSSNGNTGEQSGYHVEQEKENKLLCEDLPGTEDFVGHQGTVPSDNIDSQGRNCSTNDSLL
Assay [6] has as its target AP-2 complex subunit beta (Homo sapiens) (UniProt P63010). In words: inhibitors of arrestin peptide binding to AP2, pilot screen, biochemical, validation set, GST-AP2 beads, flow cytometry (AID 504541;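 active = inhibition above 54%, about 3 SD of non-fluorescent compounds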;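 note: AP2 carries R879A mutation and is captured from E. coli lysate; bead-bound FITC arrestin peptide fluorescence measuring arrestin peptide binding to AP2; 0% = DMSO wells and 100% = excess unlabeled arrestin peptide control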). The settings on record: FITC arrestin peptide, at 10 µM, active compounds read high, AP2 beta2 appendage fragment, R879A mutant.
A short description of assay [7]: yeast V-ATPase proton transport modulators, S. cerevisiae, pHLuorin, HTS validation (AID 504600; in the data active = response above about 15%;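 note: plate controls were DMSO for no effect and reference compound for full effect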). The settings on record: S. cerevisiae pHLuorin cytosolic pH, at 10 µM, active compounds read high.
Assay [8] concerns anti-desmoglein-3 scFv antibody binding to human DSG3. The assay is described as follows: inhibitors of anti-DSG3 scFv binding to DSG3, pilot screen, biochemical, validation compound set, bead-based, flow cytometry (AID 588368;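 active = binding below the plate cutoff, the plate median minus 3 SD, with a reading above zero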;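 note: signal is the median channel fluorescence of bead-bound GFP antibody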). Particulars: Protein G beads, DSG3-Fc, scFv-GFP binding, at 10 µM, active compounds read low.
A short description of assay [9]: inhibitors of fungal efflux pumps CDR1, CDR2, MDR1, pilot screen, validation compound set, multiplex, phenotypic (AID 588506;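 active = efflux inhibition above 0.42, the validation set average plus 4 SD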;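 note: Nile Red retained in cells so higher fluorescence means more efflux inhibition; 0 = negative control wells and 1 = enniatin B 25 µM full block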). The settings on record: S. cerevisiae pump-expressing triplex, Nile Red efflux flow cytometry; at 10 µM; active compounds read high; the pumps come from Candida albicans.
The target in assay [10] is ATP-binding cassette sub-family B member 6 (Homo sapiens) (UniProt Q9NP58). The assay is described as follows: ABCB6 transporter inhibitors, pilot screen, K562-ABCB6 cells, flow cytometry, validation set (AID 588550;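 active = inhibition above the screen-wide mean plus 3 SD, about 51%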;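 note: 0% = DMSO wells and 100% = benzethonium chloride 70 µM positive control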). Particulars: K562-ABCB6 porphyrin accumulation, 1 h, at 10 µM, active compounds read high.
Sequence of ATP-binding cassette sub-family B member 6 (Homo sapiens) (Q9NP58 whole entry, looked up): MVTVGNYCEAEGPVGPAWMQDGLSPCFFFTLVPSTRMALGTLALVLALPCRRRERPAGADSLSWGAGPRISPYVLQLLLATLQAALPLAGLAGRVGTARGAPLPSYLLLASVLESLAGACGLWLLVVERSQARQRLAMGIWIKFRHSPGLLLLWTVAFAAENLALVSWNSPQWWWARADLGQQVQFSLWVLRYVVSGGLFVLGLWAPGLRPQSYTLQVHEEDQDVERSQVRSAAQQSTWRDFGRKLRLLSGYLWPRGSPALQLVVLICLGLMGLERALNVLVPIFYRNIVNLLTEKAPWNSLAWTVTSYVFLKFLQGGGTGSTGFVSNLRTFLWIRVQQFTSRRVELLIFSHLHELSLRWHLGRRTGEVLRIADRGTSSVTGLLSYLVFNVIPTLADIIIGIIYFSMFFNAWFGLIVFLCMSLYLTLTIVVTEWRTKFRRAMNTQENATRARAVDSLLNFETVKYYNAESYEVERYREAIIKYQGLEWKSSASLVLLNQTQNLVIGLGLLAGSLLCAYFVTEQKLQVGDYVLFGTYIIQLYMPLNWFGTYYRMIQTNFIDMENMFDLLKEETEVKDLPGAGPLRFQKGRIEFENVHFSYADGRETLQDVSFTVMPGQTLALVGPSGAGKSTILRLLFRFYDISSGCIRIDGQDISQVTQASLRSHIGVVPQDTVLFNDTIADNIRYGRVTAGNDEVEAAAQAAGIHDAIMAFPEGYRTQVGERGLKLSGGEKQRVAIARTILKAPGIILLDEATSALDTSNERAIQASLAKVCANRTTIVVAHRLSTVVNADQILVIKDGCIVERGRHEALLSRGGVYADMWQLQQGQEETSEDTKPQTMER
The nature of assay [11]: promoters of myeloid differentiation in arrested cells, primary screen, cell-based, GFP/MAC1 double positive, flow cytometry, validation set (AID 588685;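 active = differentiation response of at least 50%, scaled between solvent and reference control, from cells with both markers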;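 note: compound exposure lasts four days before antibody staining and flow analysis; 0% = DMSO wells and 100% = 5 µM fulvestrant positive control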). Particulars: ER-HoxA9 marrow cells, active compounds read high, normalized: vehicle 0, fulvestrant 100.

A number with no mark means an inactive call. Activity calls are given as the source filed them.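 Rule for the calls, unless noted: active = GFP response above 150% of the DMSO level; inconclusive = fewer than 70 events counted for a yeast strain; inactive = the rest.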

Sequence of Integrin beta-1 (Homo sapiens) + Integrin alpha-4 (Homo sapiens) (P05556 whole entry, looked up): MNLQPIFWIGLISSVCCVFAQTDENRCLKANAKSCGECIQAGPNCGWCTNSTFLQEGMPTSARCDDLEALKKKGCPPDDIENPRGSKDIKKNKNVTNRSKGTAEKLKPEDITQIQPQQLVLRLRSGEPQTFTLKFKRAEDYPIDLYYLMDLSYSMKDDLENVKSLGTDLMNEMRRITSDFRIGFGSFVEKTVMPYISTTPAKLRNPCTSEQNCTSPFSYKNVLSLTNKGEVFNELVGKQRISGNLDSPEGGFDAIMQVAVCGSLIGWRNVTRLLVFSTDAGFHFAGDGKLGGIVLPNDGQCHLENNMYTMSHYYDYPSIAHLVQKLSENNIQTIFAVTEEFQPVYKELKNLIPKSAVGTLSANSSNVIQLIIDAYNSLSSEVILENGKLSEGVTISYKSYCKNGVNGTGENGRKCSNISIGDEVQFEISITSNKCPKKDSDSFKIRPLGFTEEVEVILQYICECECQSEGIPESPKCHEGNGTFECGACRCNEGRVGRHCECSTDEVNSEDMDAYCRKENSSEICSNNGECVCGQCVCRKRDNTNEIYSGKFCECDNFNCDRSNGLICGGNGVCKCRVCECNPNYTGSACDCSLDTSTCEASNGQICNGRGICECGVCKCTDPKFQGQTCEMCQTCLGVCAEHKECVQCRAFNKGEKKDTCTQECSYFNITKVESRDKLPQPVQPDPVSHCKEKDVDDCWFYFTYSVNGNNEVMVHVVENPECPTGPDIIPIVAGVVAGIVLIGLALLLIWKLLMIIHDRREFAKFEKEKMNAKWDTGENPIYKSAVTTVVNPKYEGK
Sequence of Integrin beta-1 (Homo sapiens) + Integrin alpha-4 (Homo sapiens) (P13612 whole entry, looked up): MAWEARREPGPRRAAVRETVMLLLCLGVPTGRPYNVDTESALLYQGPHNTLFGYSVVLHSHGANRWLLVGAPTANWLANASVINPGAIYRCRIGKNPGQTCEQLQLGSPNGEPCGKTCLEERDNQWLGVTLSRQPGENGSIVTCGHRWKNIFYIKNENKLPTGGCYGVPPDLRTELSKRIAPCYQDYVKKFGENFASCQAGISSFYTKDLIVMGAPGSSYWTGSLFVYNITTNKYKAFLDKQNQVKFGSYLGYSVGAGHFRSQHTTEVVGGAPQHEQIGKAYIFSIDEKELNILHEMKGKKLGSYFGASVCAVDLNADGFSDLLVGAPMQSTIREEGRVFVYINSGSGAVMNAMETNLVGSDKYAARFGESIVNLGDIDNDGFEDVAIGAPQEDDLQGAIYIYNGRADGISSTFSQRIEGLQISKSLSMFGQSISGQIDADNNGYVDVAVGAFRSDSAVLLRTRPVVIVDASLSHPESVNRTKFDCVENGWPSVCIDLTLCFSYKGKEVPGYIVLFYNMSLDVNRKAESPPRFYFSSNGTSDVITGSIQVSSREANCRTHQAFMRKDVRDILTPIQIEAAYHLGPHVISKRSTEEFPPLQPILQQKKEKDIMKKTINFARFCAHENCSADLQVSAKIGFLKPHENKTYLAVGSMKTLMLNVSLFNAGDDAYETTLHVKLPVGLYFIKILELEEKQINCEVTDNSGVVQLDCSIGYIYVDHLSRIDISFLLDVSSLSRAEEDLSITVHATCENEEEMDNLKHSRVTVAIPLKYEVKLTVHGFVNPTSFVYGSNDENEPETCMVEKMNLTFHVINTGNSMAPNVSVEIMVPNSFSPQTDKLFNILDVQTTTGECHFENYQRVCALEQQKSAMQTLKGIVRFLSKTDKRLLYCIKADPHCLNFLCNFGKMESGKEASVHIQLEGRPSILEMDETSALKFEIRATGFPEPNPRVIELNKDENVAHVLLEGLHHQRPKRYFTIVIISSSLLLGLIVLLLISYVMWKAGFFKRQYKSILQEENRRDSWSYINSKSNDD
Sequence of AP-2 complex subunit beta (Homo sapiens) (P63010 whole entry, looked up, the tested form may be a part, one chain of several): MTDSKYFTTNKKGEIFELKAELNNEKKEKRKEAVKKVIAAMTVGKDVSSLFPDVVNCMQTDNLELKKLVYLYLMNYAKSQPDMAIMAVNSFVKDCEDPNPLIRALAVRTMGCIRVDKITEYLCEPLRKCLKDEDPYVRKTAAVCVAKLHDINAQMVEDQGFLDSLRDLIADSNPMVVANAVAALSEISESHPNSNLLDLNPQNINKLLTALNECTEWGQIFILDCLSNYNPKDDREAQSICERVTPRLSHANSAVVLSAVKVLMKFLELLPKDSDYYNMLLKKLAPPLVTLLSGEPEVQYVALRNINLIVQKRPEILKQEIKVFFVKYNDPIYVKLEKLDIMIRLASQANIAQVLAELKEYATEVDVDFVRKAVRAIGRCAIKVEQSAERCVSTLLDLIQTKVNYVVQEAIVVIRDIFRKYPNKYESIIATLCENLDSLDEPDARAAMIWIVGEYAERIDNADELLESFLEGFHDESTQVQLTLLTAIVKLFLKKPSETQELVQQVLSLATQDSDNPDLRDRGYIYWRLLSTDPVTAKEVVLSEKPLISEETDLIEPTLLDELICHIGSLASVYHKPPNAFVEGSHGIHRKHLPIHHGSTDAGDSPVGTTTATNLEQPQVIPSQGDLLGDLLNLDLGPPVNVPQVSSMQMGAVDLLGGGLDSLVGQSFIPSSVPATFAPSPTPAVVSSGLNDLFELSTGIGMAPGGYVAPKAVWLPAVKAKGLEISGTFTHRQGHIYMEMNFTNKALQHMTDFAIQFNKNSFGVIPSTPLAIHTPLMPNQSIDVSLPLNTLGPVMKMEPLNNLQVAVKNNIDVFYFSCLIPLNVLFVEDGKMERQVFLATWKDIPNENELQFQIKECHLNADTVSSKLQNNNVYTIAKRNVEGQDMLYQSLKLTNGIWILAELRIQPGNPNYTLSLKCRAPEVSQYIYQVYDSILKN

For `O=C(/C=C/c1ccccc1)c1ccccc1`, the GFP response, % of DMSO in [1] is 99.7%. Also, the inhibition is 2.58% in assay [2], -4.66% in assay [6] and 14% in [10]. Moreover, the superoxide response (% of plate) in assay [3] was 92.2%. Further, the aptamer binding inhibition in assay [4] was 4%. Moreover, the response was 5.66% in assay [5] and -0.45% in assay [7]. In addition, the binding (% of control) in assay [8] is 107%. In [9], the efflux inhibition (fraction of control) was -0.31. Besides, the differentiation response in assay [11] is 9.83%.

In the case of `C[C@]12C[C@H](O)[C@H]3[C@@H](CCC4=CC(=O)CC[C@@]43C)[C@@H]1CC[C@@H]2C(=O)CO`, the GFP response, % of DMSO in [1] is 96.4%. Moreover, the inhibition in assay [2] is 31.7%; in assay [6] it was -0.36%; in assay [10] it was 12%. Besides, the superoxide response (% of plate) in [3] was 103%. The aptamer binding inhibition in assay [4] is 4%. Moreover, the response is 4.9% in assay [5] and 6.31% in [7]. Also, in assay [8], the binding (% of control) is 104%. In assay [9], the efflux inhibition (fraction of control) is -0.56. In addition, in assay [11], the differentiation response was 4.91%.

For `CS(=O)(=O)Nc1cccc(C(=O)CC2(O)C(=O)Nc3ccc(Br)cc32)c1` (stereo unspecified), the GFP response, % of DMSO in [1] was 101%. Also, the results for the inhibition in [2], in assay [6] and in [10] were -10.8%, 50% and 7%, respectively. In assay [3], the superoxide response (% of plate) is 112%. Further, the aptamer binding inhibition in assay [4] is 4%. Moreover, the response in [5] was -1.29%; in assay [7], -8.12%. The binding (% of control) in assay [8] was 101%. In addition, the efflux inhibition (fraction of control) in assay [9] was 0.08. In addition, the differentiation response in assay [11] is 5.13%.

For `O=c1cnn([C@@H]2O[C@H](CO)[C@@H](O)[C@H]2O)c(=O)[nH]1`, the GFP response, % of DMSO in [1] was 89.9%. In addition, the inhibition was 13.4% in [2], -3.47% in assay [6] and 0% in assay [10]. The superoxide response (% of plate) in assay [3] was 124%. Also, the aptamer binding inhibition in [4] is 1%. In addition, the response in assay [5] was -10.1%; in [7], -1.24%. In assay [8], the binding (% of control) was 107%. Also, the efflux inhibition (fraction of control) in [9] was -0.04. Also, in [11], the differentiation response is 1.91%.

For `O=C(O)CCNC(=O)c1ccccc1`, the GFP response, % of DMSO in [1] was 104%. Moreover, the inhibition in assay [2] is -4.21%; in assay [6], 47.5%; in [10], 112% (active). For the same compound, the superoxide response (% of plate) in assay [3] was 94.8%. In addition, the aptamer binding inhibition in assay [4] is 3%. Moreover, the response was 3.62% in [5] and -1.09% in assay [7]. In assay [8], the binding (% of control) is 98.7%. Further, the efflux inhibition (fraction of control) in [9] is 0.52 (active). The differentiation response in assay [11] is 26.2%.

On to `COc1ccc(C(=O)NCC2OCCc3ccccc32)cc1` (stereo unspecified), for which, in [1], the GFP response, % of DMSO is 91.3%. Moreover, the inhibition in assay [2] is -2.27%; in assay [6] it was 7.24%; in assay [10], 4%. For the same compound, the superoxide response (% of plate) in assay [3] was 92.6%. Further, the aptamer binding inhibition in [4] is 1%. Further, the response is -2.23% in assay [5] and -0.15% in [7]. Also, the binding (% of control) in [8] is 103%. Also, the efflux inhibition (fraction of control) in [9] was -0.28. The differentiation response in assay [11] was 2.46%.

With `COc1cccc(/C=C/C(=O)c2c(O)cc(C)oc2=O)c1O`, in [1], the GFP response, % of DMSO was 94.1%. The inhibition in assay [2] is -3.16%; in assay [6], 10.4%; in [10] it was -4%. In addition, in [3], the superoxide response (% of plate) is 80.7%. For the same compound, the aptamer binding inhibition in assay [4] is 3%. Moreover, the results for the response in [5] and in assay [7] were 17.4% and 2.77%, respectively. In addition, the binding (% of control) in [8] was 104%. The efflux inhibition (fraction of control) in assay [9] was 0.19. In assay [11], the differentiation response was 5.6%.

Consider `CN(C)CCN(Cc1ccccc1)c1ccccn1`, for which the GFP response, % of DMSO in assay [1] is 103%. Moreover, the inhibition in assay [2] is -6.15%; in assay [6], 49.6%; in assay [10] it was 113% (active). For the same compound, the superoxide response (% of plate) in [3] is 95.6%. For the same compound, in assay [4], the aptamer binding inhibition was 1%. Moreover, the response was 1.51% in assay [5] and -5.5% in [7]. Further, in [8], the binding (% of control) was 103%. For the same compound, the efflux inhibition (fraction of control) in [9] is 0.48 (active). Moreover, the differentiation response in assay [11] was -1.64%.

With `O=c1cc(-c2ccccc2)oc2cc(OCc3ccccc3)cc(O)c12`, in assay [1], the GFP response, % of DMSO is 98.9%. Besides, the values for the inhibition in assay [2], in assay [6] and in [10] were -16.8%, 30.1% and 0%, respectively. Besides, the superoxide response (% of plate) in [3] was 88.6%. Also, the aptamer binding inhibition in assay [4] was 0%. The values for the response in assay [5] and in assay [7] were -12.6% and -0.61%, respectively. Moreover, the binding (% of control) in assay [8] was 100%. For the same compound, the efflux inhibition (fraction of control) in assay [9] is 0.59 (active). For the same compound, the differentiation response in [11] was 5.73%.

With `COc1cc(/C=C/C(=O)CC(=O)/C=C/c2ccc(O)c(OC)c2)ccc1O`, the GFP response, % of DMSO in [1] is 98.7%. Further, in assay [4], the aptamer binding inhibition is 6%. The response in [5] was -195%; in assay [7], -4.77%. Besides, the inhibition in assay [6] is 14.9%; in assay [10], -398%. For the same compound, the binding (% of control) in assay [8] is 129%. Further, the efflux inhibition (fraction of control) in assay [9] is 0.24. For the same compound, the differentiation response in [11] is 18.8%.

For the compound `O=[N+]([O-])c1ccc(O)c2ncccc12`, the GFP response, % of DMSO in [1] was 128%. Moreover, the inhibition was -1.12% in assay [2], -6.92% in [6] and 1% in assay [10]. Further, the superoxide response (% of plate) in [3] was 56.6% (active). The aptamer binding inhibition in assay [4] was 0%. Also, the figures for the response in [5] and in assay [7] were -20% and 65.3% (active), respectively. In addition, the binding (% of control) in [8] was 83.2%. For the same compound, the efflux inhibition (fraction of control) in assay [9] was -0.13. Moreover, the differentiation response in assay [11] was -3.02%.

Take `CC(=O)c1ccc(CCCCCCCCCC(=O)O)s1`: the GFP response, % of DMSO in assay [1] is 95.2%. In addition, the values for the inhibition in [2], in assay [6] and in assay [10] were 13.2%, 26.2% and -2%, respectively. Besides, the superoxide response (% of plate) in [3] is 117%. Besides, in assay [4], the aptamer binding inhibition is -5%. For the same compound, the response is 23.9% in assay [5] and -3% in [7]. For the same compound, in assay [8], the binding (% of control) was 99.3%. Moreover, the efflux inhibition (fraction of control) in [9] is 0.01. Moreover, the differentiation response in [11] was 66.4% (active).

For `C[C@H]1C[C@@H]2[C@H]([C@@H](O)C[C@@]3(C)[C@H]2CC[C@]3(O)C(=O)CO)[C@@]2(C)C=CC(=O)C=C12`, the GFP response, % of DMSO in assay [1] was 96%. Besides, the inhibition is 10.3% in [2], 2.63% in [6] and 13% in [10]. Further, in [3], the superoxide response (% of plate) is 88.9%. In addition, in assay [4], the aptamer binding inhibition is 7%. Besides, the response in assay [5] was 1.51%; in [7] it was 0.24%. Further, the binding (% of control) in [8] is 99.2%. In addition, the efflux inhibition (fraction of control) in [9] was -0.38. The differentiation response in assay [11] was 0%.
